# Compound activity: PubChem BioAssay, National Center for Advancing Translational Sciences (NCATS)
# The list is not random: actives were taken first. Their share in the collection is about 9%.
# JMJD2A Tudor inh = JMJD2A Tudor domain (human) inhibition; AlphaScreen JMJD2A-Tudor / H3K4me3 peptide binding; actives 4.4% (n = 390,000); O75164; Potency, µM (doses to about 114 µM), inactives show at the top dose activity change, negative = inhibition, most hits filed as inhibitors; AID 504339; also: % is scaled to controls: 0 for no effect and ±100 for the full control effect; nearly all actives have a fitted effect of over 50% in size
# PLK1 PBD inh = inhibitors of human PLK1 polo-box domain binding | Plk1 PBD binding of FITC phosphopeptide, fluorescence polarization | AID 720504 | actives 2.8% (n = 360,000) | Potency, µM, without a hit: max response, negative = inhibition, hits mostly inhibitors | P53350; also: series mostly up to about 57 µM; % is scaled to controls: 0 for no effect and ±100 for the full control effect; nearly all actives have a fitted effect of over 65% in size
# HP1b binding inh = blocks HP1-beta chromodomain binding to methylated histone tails | AlphaScreen HP1-beta / biotin-H3K9me3 peptide binding | P83916 | Potency, µM (doses to about 114 µM), for the others: top-dose activity change, negative = inhibition, actives largely listed as inhibitors | actives 0.56% (n = 390,000); also: nearly all actives have a fitted effect of over 70% in size
#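 AlphaScreen: HP1-beta (50 nM) preformed 30 min with biotin-H3(1-18)K9me3 peptide (50 nM) in PBS pH 7.4, 0.01% Tween-20. Compound added for 30 min at RT, then streptavidin donor/nickel chelate acceptor beads (10 ug/mL) for 30 min.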
# 12-LOX inh = blocks human arachidonate 12S-lipoxygenase; purified 12hLO, xylenol orange hydroperoxide absorbance; Potency, µM (series often up to 108 µM), inactives show at the top dose activity change, negative = inhibition, usual class: inhibitors; actives 1.1% (n = 580,000); AID 1671190; also: % is scaled to controls: 0 for no effect and ±100 for the full control effect
# Target sequence (P18054 whole entry, looked up): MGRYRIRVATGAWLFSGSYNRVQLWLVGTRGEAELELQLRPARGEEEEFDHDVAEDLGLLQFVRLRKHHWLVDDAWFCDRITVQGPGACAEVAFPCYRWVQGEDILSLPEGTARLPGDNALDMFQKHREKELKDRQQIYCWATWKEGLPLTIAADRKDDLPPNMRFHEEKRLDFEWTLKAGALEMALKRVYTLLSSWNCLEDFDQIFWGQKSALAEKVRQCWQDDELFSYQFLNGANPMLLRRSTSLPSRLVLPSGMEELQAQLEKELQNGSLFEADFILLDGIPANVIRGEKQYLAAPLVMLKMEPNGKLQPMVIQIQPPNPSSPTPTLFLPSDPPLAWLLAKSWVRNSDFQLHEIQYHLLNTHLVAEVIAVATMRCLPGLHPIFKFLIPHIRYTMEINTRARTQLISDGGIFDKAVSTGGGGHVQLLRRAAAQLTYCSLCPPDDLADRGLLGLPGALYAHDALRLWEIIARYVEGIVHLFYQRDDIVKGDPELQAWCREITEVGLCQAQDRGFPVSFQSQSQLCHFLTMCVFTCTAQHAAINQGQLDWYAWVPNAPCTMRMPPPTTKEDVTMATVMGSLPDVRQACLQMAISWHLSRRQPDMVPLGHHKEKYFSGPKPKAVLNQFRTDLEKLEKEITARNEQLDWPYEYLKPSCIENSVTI
#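 Purified human 12hLO at 150 nM in 25 mM Hepes, 0.01% Triton X-100, pH 7.0, preincubated 15 min at room temperature with compound. Reaction started with 40 uM arachidonic acid, 30 min at room temperature. Hydroperoxide measured by Fe-xylenol orange, 573/405 nm absorbance ratio.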
# G9a block = G9a (human) methyltransferase inhibition; Q96KQ7; G9a H3K9 monomethylation, AlphaScreen, 2 h; Potency, µM (series often up to 102 µM), for the others: top-dose activity, negative = inhibition, usual class: inhibitors; actives 8.8% (n = 350,000); AID 504332; also: % is scaled to controls: 0 for no effect and ±100 for the full control effect; nearly all actives have a fitted effect of over 75% in size
#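 Signal arises when biotinylated H3K9 peptide, once monomethylated, bridges streptavidin donor and antibody-captured acceptor beads. Enzyme at 20 nM was preincubated 15 min with test compounds; peptide 500 nM and SAM 20 uM then reacted for 2 h.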
# BAZ2B block = inhibitors of human BAZ2B bromodomain; AID 504333; Potency, µM (top dose mostly 114 µM), inactives show top-dose activity change, negative = inhibition, usual class: inhibitors; actives 4.4% (n = 360,000); Q9UIF8; AlphaScreen BAZ2B-H3K14Ac peptide displacement; also: % is scaled to controls: 0 for no effect and ±100 for the full control effect; nearly all actives have a fitted effect of over 60% in size
#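 AlphaScreen displacement: compounds (up to 110uM) incubated 30 min at room temperature with a preformed 50 nM BAZ2B/50 nM biotinylated H3K14Ac peptide complex in PBS pH 7.4 with Tween-20. Donor and acceptor beads at 10 ug/mL final added, 20 min light-protected before reading.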
# TbPYK inh = Trypanosoma brucei pyruvate kinase inhibition, cherry-pick confirmation; shares compounds with PLK1 PBD inh; recombinant TbPYK, Kinase-Glo ATP luminescence; Potency, µM (doses to about 76.9 µM), for inactives: top-dose activity change, negative = inhibition, most hits filed as inhibitors; actives 67% (n = 890); AID 720569; also: % is scaled to controls: 0 for no effect and ±100 for the full control effect; nearly all actives have a fitted effect of over 70% in size
# TbPYK ADP-Glo = inhibits T. brucei pyruvate kinase in orthogonal ADP-Glo assay | AID 720584 | actives 62% (n = 890) | shares compounds with PLK1 PBD inh | Potency, µM (titrated, usually from 76.9 µM), without a hit: at the highest dose activity change, negative = inhibition, hits mostly inhibitors | recombinant TbPYK, ADP-Glo luminescence, 60 min; also: % is scaled to controls: 0 for no effect and ±100 for the full control effect; nearly all actives have a fitted effect of over 75% in size
# Active calls of the source: *; ? = inconclusive; . = no result shown; [ ] = another dose, or the depositor's remark. Calls follow the shape of the dose curve; as a rule, active = well fitted curve in the direction sought with a large enough effect; inconclusive = small, poorly fitted or top-dose-only effect, or another doubt; inactive = no such curve, though single readings can be large; an effect the other way counts as inactive or inconclusive. Potency is read from the fitted curve at half-maximal effect.
SMILES,JMJD2A Tudor inh,PLK1 PBD inh,HP1b binding inh,12-LOX inh,G9a block,BAZ2B block,TbPYK inh,TbPYK ADP-Glo
Cc1ccc(C2Cn3nnc(C(=O)N4CCC(C(=O)NCc5ccc(F)cc5)CC4)c3CO2)cc1 (stereo not drawn),.,.,.,2.8%,.,.,.,.
O=C(O)c1ccccc1-c1ccc(C=c2sc3nc4cc(Br)cnc4n3c2=O)o1,.,?,.,7.94µM*,.,.,14.1µM*,15.8µM*
O=C(O)c1ccc2c(c1)C(=O)/C(=C/c1ccccc1)C2=O,?,2.38µM*,44.7µM*,-18.1%,12.6µM*,50.1µM*,15.8µM*,35.5µM*
CC(C)CN(C(=O)CN1CCN(c2ccc(O)cc2)CC1)c1c(N)n(CC(C)C)c(=O)[nH]c1=O,?,-10.5%,50.1µM*,-22.2%,?,-6.0%,?,?
CC1(C)Cc2c(C#N)c(SCC(=O)c3ccccc3)nc(N3CCOCC3)c2CO1,63.1µM*,-21.2%,-7.5%,?,22.4µM*,-30.8%,10µM*,11.2µM*
CCCCOc1ccc(NC(=O)CCSc2nccn2C)cc1,3.16µM*,-0.6%,-9.9%,?,11.2µM*,?,2µM*,2.24µM*
COc1cc(/C=C2\SC(c3ccc(C)cc3)=NC2=O)cc(OC)c1O,56.2µM*,-18.5%,12.6µM*,?,?,35.5µM*,35.5µM*,?
Cc1cc(Br)ccc1NC(=O)CN(C)C(=O)Cn1c(=O)cnc2ccccc21,17.8µM*,-15.0%,?,?,.,79.4µM*,?,?
O=C(c1cccc(S(=O)(=O)N2CCc3ccccc3C2)c1)N1CCN(c2ccc(O)cc2)CC1,?,-3.1%,?,?,2.51µM*,?,5.01µM*,14.1µM*
COc1ccccc1CN1CCC2(CC1)CCN(C(=O)c1ccncc1)CC2,.,.,.,6.2%[57.4 µM],-10.9%[12.7 µM],.,.,.
O=C1C(=Cc2ccc(F)cc2)CCc2ccccc21,.,-15.1%,.,-2.3%,.,.,28.2µM*,9.7%
O=C(N/N=C/c1ccccc1)c1[nH]ncc1Br,-16.5%[11.4 µM],-7.7%,31.0%,3.0%,-25.9%,.,-27.4%,0.7%
COc1ccccc1CNC(=O)CSc1ncc(C(=O)Nc2ccccc2)c(=O)n1C,-9.6%,-19.5%,21.8%,-10.7%,-5.6%,-6.1%,.,.
OCCn1cc(-c2cnc3nnn(Cc4ccc5ncccc5c4)c3n2)cn1,.,.,.,-8.8%[57.4 µM],.,.,.,.
CCN1/C(=C/c2ccc3ccccc3[n+]2CC)C=Cc2ccccc21,35.5µM*,-22.0%,17.8µM*,?,11.2µM*,?,11.2µM*,?
Cc1ccc(-c2cc(C(=O)Nc3nccs3)c3ccccc3n2)c(C)c1,-32.4%,-5.9%,0.5%,-3.7%,-14.8%[59 µM],-3.7%,.,.
CC(C)Sc1nc(N2CCOCC2)c2c(c1C#N)CC(C)(C)N(C)C2,11.2µM*,2.67µM*,-9.8%,?,-14.1%[12.7 µM],-8.4%,-10.8%,-6.5%
Cc1ccccc1N1C(=O)CC(Sc2nnc(-c3ccccc3)o2)C1=O (stereo not drawn),-6.2%,0.0%,-2.2%,34.6%,7.94µM*,-4.9%,14.1µM*,17.8µM*
O=S(=O)(c1cc(O)ccc1O)c1cccc2c(S(=O)(=O)c3cc(O)ccc3O)cccc12,17.8µM*,?,15.8µM*,31.6µM*,19.6%[2.33 µM],11.2µM*,?,25.1µM*
CCOc1ccccc1N1C(=O)CC(Sc2n[nH]c(-c3ccccc3)n2)C1=O (stereo not drawn),1.41µM*,7.52µM*,12.6µM*,-21.1%,1.58µM*,?,7.08µM*,12.6µM*
CCOC(=O)CSc1nc2ccc(NC(=O)c3ccccc3)cc2s1,-4.6%,.,48.3%,-11.2%,?,-2.5%,.,.
O=C1CCC(C(=O)Nc2cccc(S(=O)(=O)Nc3ccccc3F)c2)=NN1,?,2.38µM*,?,31.6µM*,.,.,6.31µM*,6.31µM*
CCc1sc(C(C2C(=O)CC(C)(C)CC2=O)C2C(=O)CC(C)(C)CC2=O)cc1[N+](=O)[O-],-12.3%,1.68µM*,34.6%,?,.,?,15.8µM*,31.6µM*
CCc1ccc(OCC(=O)Nc2ccc3c(c2)OCCO3)cc1,-3.4%,-1.2%,25.6%,24.2%,-10.6%,5.9%,.,.
COc1cc(C=C2C(=O)C=CC2=O)ccc1O,.,5.32µM*,.,?,.,.,1.12µM*,1.12µM*
SMILES,JMJD2A Tudor inh,PLK1 PBD inh,HP1b binding inh,12-LOX inh,G9a block,BAZ2B block,TbPYK inh,TbPYK ADP-Glo
CCCNc1nc2c(c(=O)[nH]c(=O)n2C)n1CCOc1ccccc1,-11.4%,-7.9%,57.6%,0.0%,-3.9%[2.33 µM],-0.2%,.,.
CN1CCN(C(=O)c2sc(=S)n(-c3ccccc3)c2N)CC1,100µM*,1.5µM*,?,?,?,-6.8%,0.631µM*,0.891µM*
Cc1cccc(NC(=O)CSc2nc(-c3cccc(C)c3)nc3c2Cc2c(CO)cnc(C)c2O3)c1,-14.7%,.,23.8%,-9.7%,8.0%[59 µM],?,.,.
COc1ccc(-n2nnnc2Sc2ccc(S(=O)(=O)N3CCOCC3)cn2)cc1,22.4µM*,9.47µM*,?,-9.0%,1.78µM*,-2.1%,14.1µM*,17.8µM*
COCCC(=O)N[C@H]1CC[C@]2(C)CCC([C@H](C)C(=O)NCc3cc(F)cc(F)c3)[C@H](O)[C@H]2[C@@H]1C (stereo partly drawn),.,.,.,24.9%,.,.,.,.
COc1cc(NC(=O)c2ccc(N3CCCC3=O)cc2)cc(OC)c1,-9.0%,-3.4%,19.1%,1.3%,.,.,.,.
COc1cc(C(=O)N2CCN(CCc3ccncc3)CC2)cc(OC)c1OC,-13.2%,.,35.2%,-24.6%,-14.4%[59 µM],-8.4%,.,.
CN1Cc2nnn(Cc3ccccc3)c2-c2cc(N3CCCCC3)ccc2S1(=O)=O,.,.,.,-5.1%,.,.,.,.
CCOC(=O)C1=C(C)NC(C)=C(C(=O)OCC)C1C(=O)OCC(N)=O,-12.8%,-1.3%,18.2%,-9.3%,15.5%,2.3%,.,.
S=C(Nc1ccc(Cl)cc1Cl)N1CCCCC1,-6.7%[57.1 µM],-5.2%,?,7.5%,29.4%[59 µM],6.5%,.,.
CNc1nc2c3ccccc3n(C(C)=O)c2s1,-13.0%,-8.8%,-6.4%,-9.5%,?,-3.1%,.,.
O=C(CSc1nnc(Cn2c(=O)sc3ccccc32)n1-c1ccccc1)N1CCCC1,-7.1%,2.9%,55.4%,453.3%,-10.3%[59 µM],-1.1%,.,.
COc1ccccc1N(C(C)=O)C1=C(Cl)C(=O)c2ccccc2C1=O,.,2.99µM*,.,14.1µM*,.,.,-100.0%,0.794µM*
